Screening data: PubChem BioAssay, National Center for Advancing Translational Sciences (NCATS)
This is a sample that favours compounds with a hit; in the whole collection about 21% have one here.
Cycloheximide cs = Cycloheximide Counterscreen for Small Molecule Inhibitors of Shiga Toxin; cell reporter, cycloheximide protein synthesis inhibition counterscreen; max response, %; AID 2314, 2010; actives 12% (n = 300,000); in the data active means max response mostly above about 13%, no sharp cut-off; inactive means mostly below about 14%; further: read at 38.3 µM for the half of the compounds with a filed dose; 0% is about no effect
Shiga toxin inh = A qHTS for Small Molecule Inhibitors of Shiga Toxin; Vero cells, Shiga toxin protein synthesis inhibition reporter; inhibition, % at 38.7 µM; actives 9.2% (n = 290,000); AID 2315, 2010; in the data active means inhibition mostly above about 28%, no sharp cut-off; inactive means mostly below about 43%; further: 0% is about no effect
Pf growth 48h = Primary qHTS for delayed death inhibitors of the malarial parasite plastid, 48 hour incubation; P. falciparum luciferase growth in erythrocytes, 48 h; Potency, µM (titrated, usually from 28.7 µM), for the others: at the top dose activity change, negative = inhibition, usual class: inhibitors; actives 5.9% (n = 310,000); further: potency means the concentration at half of the fitted maximal effect; on the % scale 0 is the no-effect control and ±100 the full control effect
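Here the parasites carry a stable luciferase gene and grow inside erythrocytes in Albumax-based RPMI medium with compound for one erythrocytic cycle. Activity is scored as loss of luminescent signal.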
Pf growth 96h = Primary qHTS for delayed death inhibitors of the malarial parasite plastid, 96 hour incubation; P. falciparum luciferase reporter growth, 96 h; actives 6.9% (n = 320,000); Potency, µM (highest dose often 28.7 µM), for inactives: at the highest dose activity change, negative = inhibition, actives largely listed as inhibitors; further: potency means the concentration at half of the fitted maximal effect; on the % scale 0 is the no-effect control and ±100 the full control effect
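P. falciparum expressing integrated firefly luciferase, in erythrocytes at 2% hematocrit, 0.05% parasitemia, incubated with compounds 96 h at 37 C, 5% CO2. Growth inhibition read as loss of luminescence; two-generation exposure targets delayed-death apicoplast inhibitors.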
NS1 function inh = qHTS Assay for Inhibitors of Influenza NS1 Protein Function | AID 2326, 2010 | actives 0.4% (n = 270,000) | Potency, µM (top dose mostly 46.1 µM), for inactives: at the top dose activity, positive = more growth; calls by dose curve; further: potency means the concentration at half of the fitted maximal effect; actives are rising curves; nearly all actives have a fitted effect of over 50% in size
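A cell-based growth assay was used: compounds that relieve NS1-induced slow growth of budding yeast raise OD600. Assay medium was yeast nitrogen base with ammonium sulphate and -URA supplement, pH 6.0, with 2% galactose.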
* marks the source's active call; other numbers are inactive results; i = inactive; u = inconclusive; x = no result given; [ ] = remark or other dose. Unless noted, the call rests on the fitted dose curve; in most records, active means well fitted inhibition curve with a large enough effect; inconclusive means small, poorly fitted or top-dose-only effect, or another doubt; inactive means no such curve, though single readings can be large or run the other way.

SMILES	Cycloheximide cs	Shiga toxin inh	Pf growth 48h	Pf growth 96h	NS1 function inh
COc1cccc(N=Nc2ccc3cccnc3c2O)c1	30*	62*	x	u	-94%
Cc1ccccc1OCCNC(=O)c1ccco1	36*	97*	-24%	13%	-13%
Cc1ccc(NC(=O)C(OC(=O)c2ccc(C=O)cc2)c2ccccc2)cc1Cl (stereo unspecified)	15*	5	-9%	u	u
N#C/C(=N/Nc1ccccc1F)C(=N)N1CCOCC1	34*	37	68%	115%	1%
CN(CC(=O)Nc1ccc(F)cc1)C(=O)c1ccc(OCc2ccccc2)cc1	x	x	-26%	1%	x
Cc1ccc(Nc2nc3nonc3[nH]c2=O)cc1	27*	58*	u	62%	-48%
O=C(Nc1nc2ccccc2[nH]1)Nc1ccccc1F	35*	99*	130%	-22%	-3%
O=C(O)Cc1ccc(NC(=O)c2ccc(NC(=O)C3CC3)cc2)cc1	-2	-10	-19%	5.9µM*	7%
CC1SC(c2ccc(F)cc2)NC1=O (stereo unspecified)	-2	-7	5%	-15%	0%
COc1ccc(-n2c(C)cc(/C=N/Nc3nnc(C)n3N)c2C)cc1	19*	33	u	73%	-11%
COCCNC(=O)c1ccc2c3n(nc2c1)-c1ccc(Cl)cc1CO3	7.5*	44*	120%	105%	-5%
OCC[C@H]1C[C@@H](O)[C@H](O)[C@]2(CCc3ccccc3O2)O1	x	x	20%	-18%	x
CC(C)CCn1cnc2c(NCc3ccccc3)ncnc21	29*	37	x	-29%	-9%
Cc1cc(C(=O)CN2C(=O)NC3(CCCc4ccccc43)C2=O)c(C)n1Cc1ccccc1 (stereo unspecified)	25*	20	x	1.2µM*	15%
CCn1cc(C(=O)NCCc2ccccc2)c(=O)c2cc(F)c(N3CCN(C)CC3)cc21	13*	11	10µM*	u	3%
O=C(O)CCCNc1cc(N2CCC3(CC2)OCCO3)c2noc3c2c1C(=O)c1ccccc1-3	24*	54*	u	-24%	u
CN1CCS/C1=C/C=C1\SC(=S)N(CC(=O)O)C1=O	1	13	40%	61%	3%
Cc1cc(NCCCn2ccnc2)n2nc(-c3ccc(Cl)cc3)cc2n1	20*	57	2.6µM*	20%	2%
Cc1c(/C=N\NC(=O)c2ccc(F)cc2)cnn1C	16	27*	25%	1%	13%
COc1ccc2nc(NC(=O)c3ccc(F)cc3)sc2c1	27*	x	79%	u	-11%
COc1ccccc1NS(=O)(=O)c1ccc(N/N=C(\C)C(C)C)c([N+](=O)[O-])c1	-6	-13	8.3µM*	u	4%
O=[N+]([O-])c1ccc(CSc2nc3ccccc3o2)cc1	36*	121*	106%	u	6%
CCn1c(C)csc1=NC(=O)c1ccccc1	29*	34*	91%	-21%	-83%
COc1ccccc1N(Cc1ccccc1)S(=O)(=O)c1cc(C(=O)O)ccc1Cl	-3	-7	16%	-2%	7%
COc1ccccc1C1C(C(C)=O)=C(C)N=c2s/c(=C\c3cc(OC)c(OC)c(OC)c3)c(=O)n21 (stereo unspecified)	-3	-1	9.3µM*	u	20%
SMILES	Cycloheximide cs	Shiga toxin inh	Pf growth 48h	Pf growth 96h	NS1 function inh
Cc1ccc2c(c1)/C(=C/c1ccc(F)cc1)C(=O)N2	2	-8	u	2%	-41%
Cc1ccc(S(=O)(=O)NC2CC2)cc1[N+](=O)[O-]	-2	6	1%	-9%	21%
COc1ccc(C)cc1NC(=O)CN(Cc1nnc(-c2ccc(Cl)cc2)o1)C1CCCC1	13*	15	10µM*	u	-60%
COc1cccc(NC(=O)Nc2ccncc2)c1	17*	23	10µM*	-6%	5%
CCOC(=O)c1oc2ccccc2c1NC(=O)CN1CCOCC1	0	-8	6%	21%	-32%
COc1cc(NC(=S)NCc2ccco2)cc(OC)c1OC	3	-5	-1%	5.2µM*	-9%
Cc1[nH]c2ccccc2c1/C=N/Nc1nc(Nc2ccccc2)nc(N2CCOCC2)n1	20*	16	u	u	-54%
O=C(CSCc1ccco1)c1ccc(Cl)s1	25*	108*	103%	12µM*	11%
Cc1ccc2[nH]c(=O)c(COC(=O)C3CCCCC3)cc2c1	0	4	1%	13%	10%
CCN(CC(=O)Nc1c(F)cccc1F)C(=O)c1ccc2ncsc2c1	x	x	1%	21%	x
COc1ccc(Nc2c3c(c(C#N)c4nc5ccccc5n24)CCC3)cc1	8	6	u	9.3µM*	21%
CCOC(=O)CCNC(=O)Nc1ccc2nc(C)n(Cc3ccc(Cl)cc3)c(=O)c2c1	-1	30	0%	7%[5.75 µM]	-26%
Cc1cccc(OCCCC(=O)Nc2nnc(C3CCCO3)s2)c1C (stereo unspecified)	-1	-10	21%	-1%	8%
CCN1CCN(c2cc(C)c3cc(NC(=O)c4ccc(OC)c(OC)c4)ccc3n2)CC1	4	-17	x	-9%	4%
Cc1ccc(/C=N/NC(=O)Cc2ccc(Cl)cc2)s1	5	2	u	u	1%
Cc1cc(C(F)(F)F)nn2cnnc12	-4	3	u	-8%	x
Cc1cn(C2OC(COC(=O)c3ccccc3)C(OC(=O)c3ccccc3)C2OC(=O)c2ccccc2)c(=O)[nH]c1=O (stereo unspecified)	1	-1	u	u	u
C/C(=C\COc1c2ccoc2cc2oc(=O)ccc12)CCC(O)C(C)(C)O (stereo unspecified)	-8	3	x	x	x
CCOC(=O)C1=NN(C(=O)Nc2cccc(C(F)(F)F)c2)C2C(=O)N(c3cccc(C(F)(F)F)c3)C(=O)C12 (stereo unspecified)	11	-5	11%	36%	6%
COc1cccc(C2c3[nH]c4ccccc4c3C[C@H]3C(=O)N(CCCO)CC(=O)N23)c1OC (stereo partly specified)	0	13	u	u	-7%
CCC[C@@H]1NC(=O)[C@@H](NC(C)=O)CSSC[C@@H](C(N)=O)NC(=O)CNC(=O)[C@H](Cc2c[nH]c3ccccc23)NC(=O)[C@H](CCCN=C(N)N)NC(=O)[C@H](Cc2ccc3ccccc3c2)NC(=O)[C@H](Cc2cnc[nH]2)NC(=O)[C@H](CCCN=C(N)N)NC1=O	3	-3	x	x	x
O=C(c1ccco1)c1cn(CC(=O)N2CCCCCC2)c2ccccc12	-2	13	u	-27%	-9%
COc1cc(CNCc2ccc(Br)cc2)cc(OC)c1	0	-3	x	-5%	1%
COc1ccc(-c2nnc3n2N=C(c2c(OC)cccc2OC)CS3)cc1OC	-7	-9	x	x	x
O[C@@H](COc1cccc2ccccc12)CN1CCOCC1	x	x	x	x	-3%
SMILES	Cycloheximide cs	Shiga toxin inh	Pf growth 48h	Pf growth 96h	NS1 function inh
COc1ccc(C(CCNCc2ccccc2)c2ccc(F)cc2)cc1 (stereo unspecified)	-4	-14	0%	0%	-13%
O=C(c1cc(-c2ccccc2Cl)nc2ccccc12)N1CCN(c2ccccc2O)CC1	x	x	9.3µM*	4.1µM*	x
O=C(Nc1ccc2c(c1)C(=O)N(CC1CCCO1)C2=O)c1cccc(Br)c1 (stereo unspecified)	25*	115*	x	33%	-1%
CC(C)(C)c1ccc(-c2noc(CCC(=O)NCC3CCCO3)n2)cc1 (stereo unspecified)	43*	55	x	307%	-3%
CCOC(=O)C1CCN(c2c(NC3CCCc4ccccc43)c(=O)c2=O)CC1 (stereo unspecified)	-2	-11	4%	-16%	-8%
COc1ccc(CCNc2nc(-c3sc(N)nc3C)cs2)cc1OC	10	-14	u	u	u
CCc1ccc(-c2nn(-c3ccccc3)cc2C2SCC(=O)N2Cc2ccco2)cc1 (stereo unspecified)	8	3	x	-100%	22%
CCCCc1nc2cc(C(=O)NCc3ccccn3)ccc2o1	10*	47	-10%	12µM*	1%
